Pf growth 96h – inhibits malaria parasite growth, 96 h | hit rate 6.9% among 320,000 | AID 504834 | Potency, µM (highest dose often 28.7 µM), actives largely listed as inhibitors | P. falciparum luciferase reporter growth, 96 h
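Parasite growth measured via integrated firefly luciferase reporter in P. falciparum. Infected erythrocytes at 2% hematocrit, 0.05% parasitemia final were treated 96 hours at 37 C under 5% CO2, and luminescence was read.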
Pf growth 48h – P. falciparum growth inhibition at 48 hours (one generation); Potency, µM (titrated, usually from 28.7 µM), usual class: inhibitors; P. falciparum luciferase growth in erythrocytes, 48 h; hit rate 5.9% among 310,000
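Luciferase-expressing parasites in RBCs, 2% Hct / 0.1% parasitemia final; RPMI 1640 + 0.5% Albumax; 37 C, 5% CO2, one generation; luminescence read-out, lower signal = inhibition.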
AMA1-RON2 inh – disrupts binding of P. falciparum AMA1 to RON2 | AID 720542 | AlphaScreen AMA1-biotinylated RON2 peptide binding | Potency, µM (highest dose often 58.2 µM), most hits filed as inhibitors | hit rate 0.2% among 360,000; further: nearly all actives have a fitted effect of over 45% in size
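AMA1 (3D7) with his tag at 25 nM final met compounds first, then biotinylated RON2 peptide at 25 nM; detection used donor plus acceptor beads, 10 µg/mL apiece, read by AlphaScreen after 30 min at room temperature.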
HCV inh – inhibitors of hepatitis C virus infection; Potency, µM (doses to about 41.8 µM), hits mostly inhibitors; hit rate 3.4% among 340,000; Huh7.5.1 HCVcc-Cre infection, luciferase reporter, 44 h
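Whole-lifecycle infectious HCVcc-Cre system; cells 1,000/well, compound then virus (~0.5 moi) added 4 h after plating, 44 h culture. Luciferase read 15 sec following 15 min substrate incubation, room temp.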
Numbers stand for hits; – = inactive; ? = inconclusive; · = no result shown; [ ] = another dose, or the depositor's remark. Sampled rows, rich in hits. Any-hit rate of the full collection: about 11%. The call rests on the fitted dose curve; in most records, active means well fitted curve in the direction sought with a large enough effect; inconclusive means small, poorly fitted or top-dose-only effect, or another doubt; inactive means no such curve, though single readings can be large; an effect the other way counts as inactive or inconclusive.

SMILES	Pf growth 96h	Pf growth 48h	AMA1-RON2 inh	HCV inh
Cn1c(-c2ccccc2)c(CCO)c2ccccc21	–	–	–	–
CSc1ncccc1C(=O)Nc1cccc(S(=O)(=O)N2CCCCC2)c1	10µM	12µM	–	?
COc1ccc(NC(=O)C2(N(C(=O)Cn3nnnc3N)c3ccc(OC)cc3)CCCCC2)cc1	–	–	–	–
COc1ccccc1Cn1c(=S)[nH]c2cc(C(=O)NCCN3CCOCC3)ccc2c1=O	–	10µM	–	?
COc1ccc(OC)c(NC(=O)c2ccc(NS(=O)(=O)c3c(C)noc3C)cc2)c1	?	–	?	?
CCc1cccc(OCC(=O)Nc2ccc(C)c(S(=O)(=O)N3CCCCCC3)c2)c1	?	?	–	8.9µM
O=C1C(=O)N(CCCn2ccnc2)C(c2cccnc2)/C1=C(/O)c1ccc(F)cc1 (stereo not given)	·	–	–	–
Cc1cccc(N2CCN(CC(=O)NCc3ccccc3)CC2)c1C	?	–	–	–
COc1ccc(NC(=O)CCN2CCN(c3ccccc3F)CC2)c(OC)c1	10.4µM	?	–	–
O=C(COc1ccc(NC(=O)c2cccs2)cc1)c1ccc(F)cc1	–	?	–	–
O=C(c1cnc(N2CCN(c3ncccn3)CC2)c2ccccc12)N1CCN(c2ccccn2)CC1	?	?	–	?
COc1cccc(C(=O)COc2ccc(NC(=O)c3cccs3)cc2)c1	?	12µM	–	–
COc1ccc(-c2csc(N3CCN(c4cc5c(cc4Cl)nc(-c4ccncc4)n5CCOCCO)CC3)n2)cc1	3.7µM	?	–	–
CCN=C1NN=C(c2cc(C)n(CCc3ccccc3)c2C)CS1	?	?	–	–
CCN(CC)c1cc(C)c2cc(NC(=O)c3ccccc3F)ccc2n1	?	10µM	–	10µM
O=C(C1CCCN(S(=O)(=O)c2ccc(Br)cc2)C1)N1CCN(Cc2ccccc2)CC1 (stereo not given)	–	6.57µM	–	11.2µM
CCOC(=O)C1=C(C)N=c2s/c(=C\c3ccc(OCC(=O)O)cc3)c(=O)n2C1c1ccc(Cl)cc1 (stereo not given)	1.5µM	9.3µM	–	?
O=C(OCc1ccccc1)c1ccc(NCc2cc(O)ccc2O)cc1	·	·	–	5µM
COc1ccc(C2/C(=C(/O)c3ccc(C)cc3)C(=O)C(=O)N2c2ccccn2)cc1 (stereo not given)	–	–	–	–
CN(Cc1cccnc1)C(=O)CNC(=O)c1ccc(Cl)cc1Cl	–	–	–	–
CCOC(=O)c1cc(C#N)c(N2CCN(C(=O)c3cccc(C(F)(F)F)c3)CC2)nc1C(F)(F)F	?	5.9µM	–	8.9µM
CCOC(=O)C1CCN(C(=O)c2oc3ccc(S(=O)(=O)N4CC(C)CC(C)C4)cc3c2C)CC1 (stereo not given)	–	2.33µM	–	4.47µM
CCc1nc2ccc(C(=O)NCCOc3ccc(OC)cc3)cn2c1N(CCC(C)C)CCN(C)C	·	·	–	·
O=C(c1ccccc1Cc1ccccc1)N1CCN(S(=O)(=O)c2ccccc2Br)CC1	7.4µM	12µM	–	?
O=C(CSc1nc2ccc([N+](=O)[O-])cc2[nH]1)NCCc1ccccc1	–	?	–	–
SMILES	Pf growth 96h	Pf growth 48h	AMA1-RON2 inh	HCV inh
S=C1NC(c2ccccc2)=CC(c2ccccc2)N1 (stereo not given)	?	10µM	–	–
CN1CCN(S(=O)(=O)c2ccc(NC(=O)COc3ccccc3)cc2)CC1	?	?	–	–
Cc1ccc(-n2c([C@@H]3C[C@H]3c3ccccc3)n[nH]c2=S)cc1	–	–	–	–
CCN(CC)Cc1cc(O)c(CN(CC)CC)cc1O	–	–	7.9µM	–
CCc1ccccc1NC(=O)CN1CCN(C(=O)CNC(=O)c2ccc(N3CCCC3=O)cc2)CC1	?	?	–	–
Oc1[nH]c2ccc(Br)cc2c1N=NC(=S)NCC1CCCO1 (stereo not given)	?	5.9µM	–	11µM
O=C(O)c1ccccc1C(c1ccccc1)c1ccccc1O (stereo not given)	·	·	–	–
CCOC(=O)C1(C)CCN1C(=O)c1cccc2ccccc12 (stereo not given)	·	·	–	·
Cc1cc(O)ccc1Nc1nc2ccccc2nc1Nc1ccc(O)cc1C	?	?	–	?
CCCCN(C(=O)C1CC(=O)N(CCc2ccc(OC)c(OC)c2)C1)c1c(N)n(CC(C)C)c(=O)[nH]c1=O (stereo not given)	·	·	–	–
O=C(Nc1ccc(-n2nncc2-c2ccco2)cc1)c1cc2ccccc2oc1=O	12µM	–	?	–
CCn1cc(C(=O)N[C@H](C(=O)NC(C)(C)CO)C(C)C)c(=O)c2cc3c(cc21)OCO3	8.3µM	?	–	–
COC(=O)Nc1ccc(S(=O)(=O)N2CCCCC2C(=O)O)cc1 (stereo not given)	?	–	–	–
CN(C(=O)COC(=O)c1ccccc1C(=O)N1CCN(c2ccccc2)CC1)c1ccccc1	?	?	–	–
Cc1ccc(NC(=O)CCN2CCN(C/C=C/c3ccccc3)CC2)cc1C	–	6.6µM	–	–
CC(=O)c1sc(NC(=O)CCS(=O)(=O)c2ccc(F)cc2)nc1C	·	·	–	·
COC1=CC(=O)C(OC)=C(OC)C1=O	·	·	–	?
COc1ccc(CCNC(=O)CCCc2ccccc2)cc1	10µM	–	–	–
O=S(=O)(NCc1ccc(Cl)cc1)c1cccc2cccnc12	–	–	–	–
CC(=O)c1cccc(NC(=O)Nc2ccc3c(c2)N(C)C(=O)CS3)c1	–	?	–	3.2µM
Cc1ccc(Cn2ccc(NC(=O)c3cc(-c4ccc(Br)cc4)on3)n2)cc1	?	–	–	–
C[C@@H]1CN([C@H](C)CO)C(=O)c2cc(-c3ccc(C(=O)N(C)C)cc3)cnc2O[C@@H]1CN(C)C(=O)c1cccnc1	·	·	–	·
Cc1ccc(C)c(C2(O)CC(C)N(C)CC2C)c1 (stereo not given)	6.57µM	–	–	–
CCC(=O)Nc1cc(C)c(NC(=O)c2ccccc2OC)cn1	–	–	–	–
Nc1nc(-c2ccccn2)nc(N)c1Cc1c(F)cccc1Cl	?	12µM	?	5µM
SMILES	Pf growth 96h	Pf growth 48h	AMA1-RON2 inh	HCV inh
CC(C)CN(C(=O)CSc1nnnn1-c1ccccc1)c1c(N)n(CC(C)C)c(=O)[nH]c1=O	–	–	–	–
CCOC(=O)C1=C(C)NC(C)=C(C(=O)OCC)C1c1ccc(Br)o1	12µM	?	–	?
COC(=O)C1CCN(C2CN(Cc3ccccc3)S(=O)(=O)C2)CC1 (stereo not given)	·	·	–	·
COc1cccc(CNc2ncnc3cc(OC)c(OC)cc23)c1	?	?	–	–
CCN1CCN(C(=O)c2nn(C)c3c2CS(=O)(=O)c2ccccc2-3)CC1	?	–	–	–
COc1ccccc1N(CC(=O)NCCSc1ccc(Cl)cc1)S(C)(=O)=O	?	–	–	–
CCOC(=O)c1c(NC(=O)COC(=O)Cc2ccccc2[N+](=O)[O-])sc(C(=O)N(C)C)c1C	–	?	–	10µM
Cc1cc(N(C)Cc2ccccc2)nc2cc(O)ccc12	–	1.7µM	–	–
O=C(Nc1ccc(S(=O)(=O)N2CCN(Cc3ccccc3)CC2)cc1)c1cnccn1	?	–	–	6.3µM
CCOC(=O)C1(Cc2ccccc2)CCCN(Cc2ccncc2)C1 (stereo not given)	–	9.3µM	–	–
